# Shown are actives, neighbours in structure and some others; about 2.4% of the full set was active somewhere.
# Pol beta inh-1 = qHTS Assay for Inhibitors of DNA Polymerase Beta; P06746; Pol beta primer extension/strand displacement, fluorescence kinetic; Potency, µM (titrated, usually from 114 µM), inactives show at the top dose activity change, negative = inhibition, most hits filed as inhibitors; 340,000 tested, 1.3% active; note: potency is the fitted concentration of half-maximal effect; % is set by controls: 0 for no effect and ±100 for the full control effect
#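 Pol beta (10 nM) was preincubated with compound for 15 min at room temperature. The reaction was then started with 50 nM substrate and read immediately and after a further 10 min at room temperature.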
# POLK inh = qHTS for Inhibitors of Polymerase Kappa. purified Pol kappa, fluorescent DNA synthesis assay, 10 min. AID 588579, 2011. Potency, µM (top dose mostly 107 µM), inactives show at the highest dose activity, negative = inhibition, most hits filed as inhibitors. DNA polymerase kappa (Homo sapiens), Q9UBT6. 400,000 tested, 0.53% active; note: potency is the fitted concentration of half-maximal effect; % is set by controls: 0 for no effect and ±100 for the full control effect
#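 Activity was followed as the change in fluorescence between reads at 0 and 10 min after starting the reaction with 50 nM substrate. Beforehand, 10 nM polymerase had been preincubated with compound for 15 min at room temperature.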
# Pol eta inh = qHTS for Inhibitors of Polymerase Eta; DNA polymerase eta (Homo sapiens), Q9Y253; recombinant Pol eta, fluorescent DNA replication assay; AID 588591, 2011; 390,000 tested, 1.2% active; Potency, µM (titrated, usually from 114 µM), without a hit: top-dose activity change, negative = inhibition, hits mostly inhibitors; note: potency is the fitted concentration of half-maximal effect; % is set by controls: 0 for no effect and ±100 for the full control effect
#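 Pol eta (10 nM) was preincubated with compounds for 15 min at room temperature, after which fluorescent replication substrate (50 nM final) was added to start the reaction. Fluorescence was read kinetically at 0 and 10 min.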
# POLI inh = qHTS for Inhibitors of Polymerase Iota. Pol iota fluorescent replication assay, 10 min. Potency, µM (doses to about 115 µM), for the others: top-dose activity, negative = inhibition, most hits filed as inhibitors. 390,000 tested, 1% active; note: potency is the fitted concentration of half-maximal effect
#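 Pol iota at 10 nM preincubated 15 min with compounds at room temperature; reaction started with fluorescent substrate, 50 nM final. Fluorescence read kinetically at 0 and 10 min; buffer-only wells as negative control.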
# L3MBTL1 inh-1 = qHTS Assay for the Inhibitors of L3MBTL1; AlphaScreen L3MBTL1–H3K9me1 peptide binding; Potency, µM (doses to about 57.1 µM), inactives show at the highest dose activity, negative = inhibition, hits mostly inhibitors; 230,000 tested, 0.66% active; AID 485360, 2010; note: potency is the fitted concentration of half-maximal effect; % is set by controls: 0 for no effect and ±100 for the full control effect; nearly all actives have a fitted effect of over 60% in size
# Target sequence (Q9Y468 whole entry, looked up): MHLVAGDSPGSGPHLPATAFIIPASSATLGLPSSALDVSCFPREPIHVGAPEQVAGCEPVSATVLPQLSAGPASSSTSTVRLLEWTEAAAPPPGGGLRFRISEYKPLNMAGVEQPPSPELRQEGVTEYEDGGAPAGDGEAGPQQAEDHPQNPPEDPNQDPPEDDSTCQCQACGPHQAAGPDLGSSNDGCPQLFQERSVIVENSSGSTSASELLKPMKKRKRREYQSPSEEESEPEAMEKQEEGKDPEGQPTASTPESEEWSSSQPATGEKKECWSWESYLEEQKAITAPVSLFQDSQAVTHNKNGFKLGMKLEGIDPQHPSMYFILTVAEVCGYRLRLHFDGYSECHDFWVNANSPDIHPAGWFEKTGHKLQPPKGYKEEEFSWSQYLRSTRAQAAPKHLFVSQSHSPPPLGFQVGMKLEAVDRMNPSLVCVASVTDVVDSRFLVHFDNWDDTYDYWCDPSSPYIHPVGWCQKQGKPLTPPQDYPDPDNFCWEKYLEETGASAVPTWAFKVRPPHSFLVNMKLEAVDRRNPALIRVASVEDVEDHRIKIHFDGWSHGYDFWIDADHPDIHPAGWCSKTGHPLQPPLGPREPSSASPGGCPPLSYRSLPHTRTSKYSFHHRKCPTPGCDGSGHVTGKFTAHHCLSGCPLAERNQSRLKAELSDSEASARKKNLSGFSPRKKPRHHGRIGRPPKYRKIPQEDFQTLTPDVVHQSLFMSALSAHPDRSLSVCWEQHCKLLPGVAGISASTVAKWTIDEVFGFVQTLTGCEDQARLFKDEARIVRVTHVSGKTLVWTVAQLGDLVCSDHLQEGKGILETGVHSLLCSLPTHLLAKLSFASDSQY
#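 L3MBTL1 (50 nM) pre-complexed 30 min with biotinylated H3(1-15)K9me1 peptide (75 nM), then compounds added for 30 min at room temperature; AlphaScreen streptavidin donor/nickel chelate acceptor beads (10 ug/mL final) read after 30 min dark incubation.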
# Pol beta inh-2 = Inhibitors of DNA Polymerase Beta: Hit validation. shares compounds with Pol beta inh-1. Pol beta primer extension/strand displacement, fluorescence kinetic. Potency, µM, most hits filed as inhibitors. 250 tested, 87% active; calls by dose curve; note: potency is the fitted concentration of half-maximal effect
# Klenow counter = Inhibitors of DNA Polymerase Beta: Hit Validation in Klenow Fragment Assay; activity change, negative = inhibition, % at 57.1 µM; shares compounds with Pol beta inh-1; 250 tested, under 10 active; Klenow exo- polymerase counter-screen, fluorescent DNA substrate
# HIV RT counter = Inhibitors of DNA Polymerase Beta: Hit Validation in HIV-RT Assay; 250 tested, under 10 active; shares compounds with Pol beta inh-1; HIV-1 RT polymerase activity, counter-screen; activity % (negative = inhibition, positive = activation), % at 57.1 µM
# POLB inh gel = Inhibitors of DNA Polymerase Beta: Hit Validation in Radiolabeled Extension Assay; shares compounds with Pol beta inh-1; radiolabeled primer extension gel assay, phosphorimager; inhibition, % at 10 µM; 110 tested, 91% active; AID 540325, 2011;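 active = inhibition at 10 µM of 30% or more; inconclusive = no clear call, values can overlap the other calls; inactive = inhibition at 10 µM under 30%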
# L3MBTL1 inh-2 = qHTS Assay for the Inhibitors of L3MBTL1: Hit Validation; 500 tested, 91% active; Potency, µM, most hits filed as inhibitors; shares compounds with L3MBTL1 inh-1; AID 540279, 2011; L3MBTL1 methyl-lysine binding inhibition, biochemical qHTS; note: potency is the fitted concentration of half-maximal effect; nearly all actives have a fitted effect of over 70% in size
# L3MBTL1 ctr = qHTS Assay for the Inhibitors of L3MBTL1: Hit Validationin AlphaScreen Counterscreen | shares compounds with L3MBTL1 inh-1 | AlphaScreen counterscreen, signal inhibition | Potency, µM (highest dose often 57.1 µM), for inactives: top-dose activity change, negative = inhibition, most hits filed as inhibitors | 500 tested, under 10 active | AID 602224, 2012; note: potency is the fitted concentration of half-maximal effect; 0% is about no effect
# Starred values were filed as active, the others as inactive; ? = inconclusive; . = no result given; [ ] = dose if it differs, or a comment. Unless noted, calls come from the whole dose curve; as a rule, active = well fitted curve in the direction sought with a large enough effect; inconclusive = small, poorly fitted or top-dose-only effect, or another doubt; inactive = no such curve, though single readings can be large; an effect the other way counts as inactive or inconclusive.
SMILES,Pol beta inh-1,POLK inh,Pol eta inh,POLI inh,L3MBTL1 inh-1,Pol beta inh-2,Klenow counter,HIV RT counter,POLB inh gel,others
C=C1CCN(C(CC(C)C)C(=O)NCCCc2ccccc2)S(=O)(=O)c2ccccc21 (configuration not stated),.,-15.3%,.,-4.7%,.,.,.,.,.,
O=C(CSc1nc2c(cnn2-c2ccccc2)c(=O)[nH]1)c1ccc(Cl)cc1,5.01µM*,3.9%,?,?,-2.1%,7.08*,-20.8,0.3,.,
CCn1cc(C(=O)NCc2ccco2)c(=O)c2cc(F)c(N3CCN(C(=O)c4ccco4)CC3)cc21,14.1µM*,?,?,?,25.6%[11.4 µM],?,-36.0,33.4,.,
N#Cc1c(=O)c2nc(NCCCO)ncc2n2c(=O)c3ccccc3[nH]c12,11.2µM*,-29.7%,39.8µM*,22.4µM*,10µM*,?,-37.8,-1.0,40.0*,L3MBTL1 inh-2=5.97*;L3MBTL1 ctr=45.5%
O=C(Nc1cc([N+](=O)[O-])c2[nH]c(=O)c3ccccc3c2c1)C(F)(F)F,.,-13.6%,-11.1%,-6.0%,.,.,.,.,.,
COc1ccc(CNC(=O)c2cc3cc(C)ccc3n2C)cc1,-17.4%,-22.4%,-21.3%,29.3%,.,.,.,.,.,
COc1ccccc1-c1nnc2n1N=C(c1ccc(O)c(O)c1)CS2,3.98µM*,25.1µM*,8.91µM*,12.6µM*,-29.0%,25.1*,-21.7,-14.5,36.9*,
O=S(=O)(Nc1nccs1)c1ccc(Nc2nnc(-c3ccccc3)c3ccccc23)cc1,14.1µM*,-17.9%,?,?,-7.6%,35.5*,1.0,30.8,.,
CN(C)S(=O)(=O)c1ccc2c(c1)N(CC(=O)Nc1ccc(OC(F)(F)F)cc1)C(=O)CS2,0.7%,18.3%,-9.5%,-13.0%,.,.,.,.,.,
COc1cc(NC(=O)Cn2c(=O)n(Cc3ccccc3OC)c(=O)c3cccnc32)cc(OC)c1,13.1%,?,-5.5%,?,.,.,.,.,.,
O=C(Nc1cccc(-c2nc3ccccc3[nH]2)c1)c1cccc(NC(=O)c2ccco2)c1,12.6µM*,?,50.1µM*,?,8.3%,31.6*,-9.4,62.4,.,
Cc1cc(-c2nc3c4c5c(sc4[nH]c(=O)n3n2)CCC5)c(C)o1,3.55µM*,?,12.6µM*,12.6µM*,8.91µM*,31.6*,-16.5,27.4,22.6,L3MBTL1 inh-2=9.47*;L3MBTL1 ctr=-1.0%
CN1CC[C@@]2(CCCN(C(=O)c3cc(C(F)(F)F)cc(C(F)(F)F)c3)C2)C1,.,8.9%[60.1 µM],.,.,.,.,.,.,.,
CCN(CC)S(=O)(=O)c1ccc(N2CCOCC2)c(NC(=O)c2c3c(nc4ccccc24)CCC3)c1,8.91µM*,?,35.5µM*,31.6µM*,28.2µM*,25.1*,-22.4,19.4,87.5*,L3MBTL1 inh-2=8.44*;L3MBTL1 ctr=-0.1%
Cc1ccc2c(N)c(C)ccc2c1,15.4%,-10.3%,-3.5%,14.5%,-8.1%,.,.,.,.,

# Source: PubChem BioAssay
